Source: PubChem BioAssay AID1645859 (Buhrlage Lab, Dana-Farber Cancer Institute and Novartis …, 2021)
Out of some 47,000 compounds screened, about 95 (0.2%) were called active. Cut-off read from the data, not from the text of the source: active = inhibition above about 30%; inactive = the rest. Only a selection was taken, and actives are over-represented in it overall.

Biological target: Ubiquitin carboxyl-terminal hydrolase isozyme L1 (Homo sapiens) (UniProt P09936)
Test: inhibitors of human UCHL1 deubiquitinase (AID 1645859)
Conditions: purified UCHL1, Ub-rhodamine cleavage fluorescence; at 20 µM; hits give high values

Chain of Ubiquitin carboxyl-terminal hydrolase isozyme L1 (Homo sapiens) (P09936 whole entry, looked up): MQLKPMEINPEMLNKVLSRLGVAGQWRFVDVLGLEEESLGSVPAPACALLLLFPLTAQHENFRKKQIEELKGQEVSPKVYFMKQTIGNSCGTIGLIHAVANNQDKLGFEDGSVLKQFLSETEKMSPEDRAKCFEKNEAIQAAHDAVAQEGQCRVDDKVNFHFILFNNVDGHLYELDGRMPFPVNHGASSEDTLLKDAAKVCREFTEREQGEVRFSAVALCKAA

inhibition, inactive:
COc1ccc(C)cc1NC(=O)NC1(c2nc(C)no2)CCCCC1 -4.28%
COc1ccc(OC)c(NC(=O)[C@H]2C[C@H](C)N[C@]23C(=O)Nc2c(Cl)cc(C)cc23)c1 -6.13%
O=C(c1cc2occc2c(Nc2ccc(F)cc2)n1)N1CCN(C(=O)c2ccco2)CC1 3.68%
O=S(=O)(NC12CC3CC(CC(C3)C1)C2)c1ccc(S(=O)(=O)N2CCCCC2)cc1 -1.48%
COC[C@H]1C[C@@H]2CN(S(=O)(=O)c3ccccc3OC)C(C)[C@H]1N2C (stereo partly specified) 0.608%
Cc1nn(CCC(=O)Nc2ccccc2F)c(C)c1S(=O)(=O)N1CCOCC1 -2.99%
O=C1CC2(C(=O)Nc3ccccc32)c2cnn(-c3ccccc3Cl)c2N1 (stereo unspecified) -0.024%
O=C(c1noc2ccc(S(=O)(=O)N3CCCC3)cc12)N1CCCC1 0.984%
Cc1cc(-c2noc(-c3cc4ccccc4oc3=O)n2)c2ccccc2n1 -0.979%
CCC(=O)c1c(-c2ccc(F)cc2)c2c3n(c(-c4ccc(Cl)c(Cl)c4)cn13)CCCC2 3.03%
O=C(O)c1ccccc1-c1ccccc1C(=O)Nc1ccccc1O 1.93%
Cc1nc(-c2cn(C(C)C)c3ncccc23)sc1C(=O)N1CCCC1 1.73%
COCC(=O)N1CCCC2(COCCN(CCN(C)C)C2)C1 (stereo unspecified) 0.844%
COc1ccc(C(NC(=O)CN(C)Cc2ccc3c(c2)OCO3)c2ccccc2)cc1 (stereo unspecified) 6.51%
Cc1nc(Nc2ccccn2)cc(C2CCCN2Cc2ncc[nH]2)n1 (stereo unspecified) -2.35%
Cc1nc(N(C)Cc2ccccc2)c2c3c(sc2n1)CCCC3 -6.54%
COc1ccc(CN=C2NS(=O)(=O)C(c3ccc(F)cc3)=C2C)cc1OC -4.12%
CC(C)c1cc(N2CCCCC2)nc(-c2ccccn2)n1 -3.77%
CC(C(=O)Nc1ccccc1F)C1CCN(C(=O)Nc2ccccc2)CC1 (stereo unspecified) 0.962%
CCc1ccc(C2CN3C(=O)CN(CCN4CCOCC4)C(=O)[C@]3(C)c3[nH]c4ccccc4c32)cc1 (stereo partly specified) 7.01%
Cc1ccc(CS(=O)(=O)c2cn(CC(=O)NCc3cccnc3)c3ccccc23)cc1 1.32%
O=C(C1CCCN(c2cnc3nccnc3c2)C1)N1CCCCCC1 (stereo unspecified) -42.4%
O=C(C1=Cc2ccccc2OC1)N1CCN(c2ccccc2)CC1 0.226%
CN(C)S(=O)(=O)N1C[C@H](OCc2ccccn2)[C@H]2OCCC[C@H]21 -1.03%
Cc1ccc(NC(=O)N2CCSc3ccccc32)cc1 -0.231%
COC(=O)C(C(C)C)N1CCc2c(C)nc3cc(C#N)nn3c21 (stereo unspecified) -5.64%
Fc1ccccc1Cn1c(COc2ccccc2)nc2ccccc21 8.93%
Cc1cccc(CNC(=O)C2CCCN(S(=O)(=O)Cc3ccc(F)cc3)C2)c1 (stereo unspecified) 3.47%
Cc1nc(C2CCCN2C(=O)c2ccccn2)nc2c1CCCN2Cc1ccccn1 (stereo unspecified) -7.02%
CCOC(=O)C(Cc1ccccc1)NC(=O)CCC(=O)c1ccc(OC)cc1 (stereo unspecified) 1.4%
Cc1ccc(CN2CN(C3CCN(C(=O)c4ccoc4)CC3)CC2=O)c(C)c1 -0.0513%
